# PubChem BioAssay (Tox21)
# Results filed as inconclusive are left out. Where a call stands in place of a potency, no number is given. The source made the active and inactive calls. Calls follow the shape of the dose curve; as a rule, active = well fitted cell-killing curve with a large enough effect in the repeat runs; inconclusive = weak or mixed curves; inactive = flat fitted curve, though single readings scatter.
# Test: qHTS assay to identify small molecule antagonists of the estrogen receptor beta (ER-beta) signaling pathway - cell viability counter screen (AID 1259382); also: nearly all actives have a fitted effect of over 55% in size
# Conditions: ER-beta-UAS-bla HEK293T viability, CellTiter-Glo luminescence, 16 h; series mostly up to 92.4 µM
# Source text: U.S. Tox21 Program National Center for Advancing Translational Sciences [NCATS] NIH Chemical Genomics Center [NCGC] U.S. Environmental Protection Agency [EPA] National Institutes of Environmental Health Sciences [NIEHS] National Toxicology Program [NTP] U.S. Food and Drug Administration [FDA] Tox21 Assay Overview: Estrogen receptor (ER), a nuclear hormone receptor, plays an important role in development, metabolic homeostasis and reproduction. Two subtypes of ER, ER-alpha and ER-beta, have similar expression patterns with some uniqueness in both types. Endocrine disrupting chemicals (EDCs) and their interactions with steroid hormone receptors like ER causes disruption of normal endocrine function. To identify the compounds that inhibit ER signaling, an ER-beta-UAS-bla GripTite cell line (Life Technologies, Madison, WI, USA) containing a beta-lactamase reporter gene under the control of an UAS response element was used to screen Tox21 10K compound library. The cytotoxicity of the Tox21 compound library against the ER-beta-bla cell line was tested in parallel by measuring the cell viability using CellTiter-Glo assay in the same wells.
# Tox21 Assay Protocol Summary: ER-beta-UAS-bla HEK293T cells were dispensed at 2,000 cells/4 uL of assay medium containing 2% charcoal stripped FBS per well into black wall/clear-bottom 1536-well plates using a Multidrop Combi (ThermoFisher Scientific, Waltham, MA) dispenser. After the assay plates were incubated at a 37C and 5% CO2 for 6 hr, 23 nL of compounds dissolved in DMSO, positive controls or DMSO only was transferred to the assay plate by a Pintool station (Kalypsys, San Diego, CA), followed by addition of 1 uL (1nM as final concentration) of 17-beta-estradiol (E2) in assay medium using a Flying Reagent Dispenser (FRD, Aurora Discovery, San Diego, CA). The plates were incubated at 37C and 5% CO2 for 16 hr. Then 1 uL of LiveBLAzer B/G FRET substrate was added using a Flying Reagent Dispenser, the plates were incubated at room temperature for 2 hours, and fluorescence intensity was measured by an Envision plate reader (PerkinElmer, Shelton, CT). For cell viability readout that measures cytotoxicity, 4 uL/well of CellTiter-Glo reagent was added into the assay plates using a FRD. After 30 min incubation at room temperature, the luminescence intensity in the plates was measured using a ViewLux (PerkinElmer) plate reader.
row,Structure (SMILES),Potency
1,O=C1C(N(CO)C(=O)NCO)N(CO)C(=O)N1CO (stereo not given),inactive
2,CCCN(CCC)C(=O)SCC,inactive
3,O=Cc1ccc(CO)o1,inactive
4,CC/C=C(\C(=O)N[C@@H]1C(=O)N2C(C(=O)OCOC(=O)C(C)(C)C)=C(COC(N)=O)CS[C@H]12)c1csc(N)n1,inactive
5,Cc1ccc(C)c(S(=O)(=O)O)c1,inactive
6,O=[N+]([O-])c1ccccc1C(F)(F)F,inactive
7,Cc1ccccc1C=O,inactive
8,CC[N+](CC)(CC(=O)Nc1c(C)cccc1C)Cc1ccccc1,inactive
9,OCC(CO)(CO)CO,inactive
10,CCCCCCC(=O)O,inactive
11,CC(=O)OC[C@H]1O[C@@](COC(C)=O)(O[C@H]2O[C@H](COC(C)=O)[C@@H](OC(C)=O)[C@H](OC(C)=O)[C@H]2OC(C)=O)[C@@H](OC(C)=O)[C@@H]1OC(C)=O,inactive
12,O=c1c(O)c(-c2ccc(O)c(O)c2)oc2cc(O)cc(O)c12,inactive
13,CCCCCCCCC(=O)O,inactive
14,CC1(C)[C@@H](O[C@H]2O[C@H](C(=O)O)[C@@H](O)[C@H](O)[C@H]2O[C@@H]2O[C@H](C(=O)O)[C@@H](O)[C@H](O)[C@H]2O)CC[C@]2(C)[C@H]3C(=O)C=C4[C@@H]5C[C@@](C)(C(=O)O)CC[C@]5(C)CC[C@@]4(C)[C@]3(C)CC[C@@H]12,inactive
15,CC/C(C)=N/O,inactive
16,CC(C)(CO)CO,inactive
17,Cc1cc(C)c(O)c(C)c1,inactive
18,C1CCCNCC1,inactive
19,CCOC(=O)CC(=O)OCC,inactive
20,COC(=O)OC,inactive

row,Structure (SMILES),Potency
1,CO[Si](CCCNCCN)(OC)OC,inactive
2,CCCOC(=O)NCCCN(C)C,inactive
3,O=C(c1ccccc1)c1ccc(O)c(O)c1O,inactive
4,CCCCC(CC)COC(=O)c1ccc(C(=O)OCC(CC)CCCC)cc1 (stereo not given),inactive
5,N[C@@H](Cc1cc(I)c(Oc2ccc(O)c(I)c2)c(I)c1)C(=O)O,inactive
6,OCC(O)CS (stereo not given),inactive
7,NC1CCCCC1N (stereo not given),inactive
8,CCCCCCCCO,inactive
9,C[Si](C)(C)N[Si](C)(C)C,inactive
10,Nc1cccc(N)n1,inactive
11,CCCCC(=O)O,inactive
12,N#CCC(=O)O,inactive
13,CCCOCC(C)O (stereo not given),inactive
14,C=C(CC(=O)O)C(=O)O,inactive
15,CCc1cccc(O)c1,inactive
16,C=C(C)CC(C)(C)C,inactive
17,CCCCCCCC(=O)O,inactive
18,COc1ccc2cc3[n+](cc2c1OC)CCc1cc2c(cc1-3)OCO2,inactive
19,Nc1nc(N)c2nc(-c3ccccc3)c(N)nc2n1,inactive
20,COc1ccc([C@@H]2CC(=O)c3c(O)cc(O[C@@H]4O[C@H](CO[C@@H]5O[C@@H](C)[C@H](O)[C@@H](O)[C@H]5O)[C@@H](O)[C@H](O)[C@H]4O)cc3O2)cc1OC,inactive
